Results on 60 molecules are retold here after ChEMBL document CHEMBL1157539, “Thousands of chemical starting points for antimalarial lead identification” (Nature, 2010).

What all share (type): functional
For test [1], the system named is Plasmodium falciparum. The test is described as follows: GSK_TCMDC: Inhibition of Plasmodium falciparum 3D7 in whole red blood cells, using parasite LDH activity as an index of growth. Test compounds present at 2uM.
Test [2] concerns Plasmodium falciparum. Description: GSK_TCMDC: Inhibition of Plasmodium falciparum Dd2 in whole red blood cells, using parasite LDH activity as an index of growth. Test compounds present at 2uM.
Test [3] concerns HepG2. Description: GSK_TCMDC: Percent inhibition of human HepG2 cell line. Test compounds present at 10uM.

As to `Cc1cccc(Cl)c1S(=O)(=O)Nc1cccc(CCN2CCC(N3CCCCC3)CC2)c1`, the results for the Inhibition in test [1], in test [2] and in test [3] were 91%, 18% and 34%, respectively.
On to `Cl.NCC(=O)Nc1cccc(Nc2nccc(-c3c(-c4cccc(NC(=O)c5ccccc5)c4)nn4ccccc34)n2)c1`, for which the Inhibition was 96% in test [1], 87% in test [2] and 45% in test [3].
Turning to `COc1ccc(NC(=O)C2c3ccccc3C(=O)N(C3CCCC3)C2c2cccs2)c(OC)c1` (stereo not given), the Inhibition turned out to be 84% in test [1], 54% in test [2] and 3% in test [3].
On to `CCN(CC)C(=O)C1CCN(C(C(=O)N2CCN(CC(=O)N3CCCC3)CC2)c2cc3ccccc3o2)CC1` (stereo not given), for which the values for the Inhibition in test [1], in test [2] and in test [3] were 98%, 4% and 0%, respectively.
`O=C(NCC1CCC(C(=O)NCc2cccc(C(F)(F)F)c2)CC1)c1ccc(O)c(-c2ccc(Cl)c(Cl)c2)c1` (stereo not given): the Inhibition in test [1] was 98%; in test [2], 41%; in test [3], 5%.
For `O=C(O)C(F)(F)F.OCC1CCN(Cc2cccc(-c3cccc(-c4nc5cc(C(F)(F)F)ccc5[nH]4)c3)c2)CC1`, the Inhibition in test [1] is 100%; in test [2] it was 100%; in test [3], 24%.
Turning to `CCN(CC)CCN(Cc1ccc(-c2ccc(C(F)(F)F)cc2)cc1)C(=O)Cn1cc(Cc2cnn(C)c2)c(=O)nc1/C=C/c1cccc(F)c1F.O=C(O)C(O)C(O)C(=O)O`, the Inhibition in test [1] was 95%; in test [2] it was 98%; in test [3] it was 11%.
Turning to `CN(CCC(CCN1CCC(c2c[nH]c3ccccc23)CC1)c1ccccc1)C(=O)Nc1ccc(Cl)c(Cl)c1` (stereo not given), the Inhibition amounted to 91% in test [1], 21% in test [2] and 50% in test [3].
`O=C(c1ccco1)c1cn(CCOc2ccccc2)c2ccccc12`: the Inhibition was 98% in test [1], 10% in test [2] and 5% in test [3].
For the molecule `N#Cc1c(N2CCCCCC2)nc(N)c2c(N)nc3c(c12)CC(=O)N3c1ccc(F)cc1`, the Inhibition was determined as 97% in test [1], 91% in test [2] and 0% in test [3].
For `Cc1cccc(OCC(=O)Nc2cccc(NC(=O)COc3cccc(C)c3)n2)c1`, in that order: 98%, 30% and 0%.
In the case of `O=C(O)C(F)(F)F.c1cc(CN2CCN(c3ccncc3)CC2)cc(-c2ccc(-c3nc4ccccc4[nH]3)s2)c1`, the results for the Inhibition in test [1], in test [2] and in test [3] were 100%, 100% and 59%, respectively.
`Nc1n[nH]c(-c2ccccc2Nc2ccnc3cc(-c4nccs4)ccc23)n1`: the Inhibition in test [1] is reported as 100%; in test [2], 94%; in test [3], 98%.
Turning to `Br.Oc1ccc(CCNCCCCNCCc2ccc(Cl)cc2)cc1O`, the values for the Inhibition in test [1], in test [2] and in test [3] were 94%, 0% and 33%, respectively.
For `O=C(c1ccc([N+](=O)[O-])o1)N1CCN(c2nc3c(Cl)cccc3s2)CC1`, in that order: 91%, 87% and 0%.
For the molecule `O=C(Nc1cccc(C(F)(F)F)c1)c1cccc(S(=O)(=O)NC2CCCN(CC3CCCCC3)C2)c1.O=C(O)C(F)(F)F` (stereo not given), the Inhibition is 97% in test [1], 15% in test [2] and 18% in test [3].
For `O=C(NC(CCCN1CCC(c2ccccc2)CC1)c1ccc(Cl)c(Cl)c1)c1cc(C(F)(F)F)cc(C(F)(F)F)c1` (stereo not given), the Inhibition in test [1] came out at 92%; in test [2] it was 87%; in test [3], 33%.
For `CC(=NO)C1=C(O)C(c2ccccc2)N(c2ccccc2)C1=O` (stereo not given), the figures for the Inhibition in test [1], in test [2] and in test [3] were 99%, 23% and 12%, respectively.
The like results for `O=C(NCCN1CCCC1)c1cccc(-c2ccc(-c3nc4cc(F)ccc4[nH]3)s2)c1` were, in that order, 100%, 4% and 51%.
For `Cl.N#Cc1ccc(-c2ccc3nc(N4CCCN(C5CCC5)CC4)ccc3c2)cc1`, the Inhibition in test [1] stood at 96%; in test [2], 14%; in test [3] it was 36%.
Consider `NCC1CCCN1Cc1ccc(-c2ccc(-c3nc4cc(C(F)(F)F)ccc4[nH]3)cc2)cc1.O=C(O)C(F)(F)F` (stereo not given), for which the Inhibition in test [1] was 100%; in test [2], 98%; in test [3] it was 35%.
In the case of `Cc1ccc(CNC(=O)[C@H](CC(C)C)Nc2cc(C)nc(NCc3ccccc3C)n2)cc1.O=C(O)C(F)(F)F`, the Inhibition in test [1] was 87%; in test [2], 35%; in test [3], 3%.
For `CNCCNCc1cccc(-c2cccc(-c3nc4cccc(C)c4[nH]3)c2)c1.O=C(O)C(F)(F)F`, in that order: 98%, 9% and 6%.
Regarding `Cc1ccoc1C(=O)Nc1ccc(-c2cccc(-c3nc4cccc(C)c4[nH]3)c2)cc1`, the results for the Inhibition in test [1], in test [2] and in test [3] were 95%, 69% and 15%, respectively.
In the case of `Cc1nn(CC(C)C)c2sc(C(=O)Nc3nc(-c4ccccn4)cs3)cc12`, the figures for the Inhibition in test [1], in test [2] and in test [3] were 96%, 67% and 29%, respectively.
Regarding `CO/C(=C\C=C\c1cc2cc(Cl)c(Cl)cc2[nH]1)C(=O)NCCCN1CCN(c2ccc(OC)cc2)CC1`, the figures for the Inhibition in test [1], in test [2] and in test [3] were 99%, 44% and 40%, respectively.
Turning to `CC(C)c1ccc(CN2CCCCC(NC(=O)c3cc(-c4ccccc4Cl)cs3)C2)cc1.O=C(O)C(F)(F)F` (stereo not given), the Inhibition in test [1] worked out at 100%; in test [2], 64%; in test [3], 8%.
For `CN=C(S)NN=C(C)c1ccccn1`, in that order: 98%, 99% and 64%.
Turning to `CN1CCC(N2CCN(Cc3ccc(-c4ccc(-c5nc6ccccc6[nH]5)s4)cc3)CC2)CC1.O=C(O)C(F)(F)F`, the results for the Inhibition in test [1], in test [2] and in test [3] were 100%, 100% and 62%, respectively.
In the case of `COc1ccc2nc(C)cc(NC3Cc4ccccc4C3)c2c1.Cl`, the Inhibition in test [1] amounted to 98%; in test [2] it was 13%; in test [3], 20%.
For `Cc1cccc2nc(-c3cccc(-c4ccc(NC(=O)COc5ccccc5C(N)=O)cc4)c3)[nH]c12`, the results for the Inhibition in test [1], in test [2] and in test [3] were 100%, 47% and 18%, respectively.
In the case of `Cc1ccc(Cl)c2sc(N3CCN(C(=O)c4ccc([N+](=O)[O-])o4)CC3)nc12`, the results for the Inhibition in test [1], in test [2] and in test [3] were 97%, 94% and 21%, respectively.
As for `Cc1cccc2nc(-c3cccc(-c4ccc(CNCCNC(=O)c5ccnn5C)cc4)c3)[nH]c12.O=C(O)C(F)(F)F`, the Inhibition was determined as 100% in test [1], 100% in test [2] and 21% in test [3].
With `Cc1cc(O)c(-c2cc(C(=O)Nc3cccnc3)[nH]n2)cc1C`, the figures for the Inhibition in test [1], in test [2] and in test [3] were 97%, 97% and 12%, respectively.
Turning to `O=C(Nc1cccc(CN2CCN(C(=O)c3cccc(Cl)c3)CC2)c1)c1ccco1.O=C(O)C(F)(F)F`, the Inhibition came out at 96% in test [1], 94% in test [2] and 7% in test [3].
The like results for `Cc1noc(=O)c2ccc(NC(=O)C(O)(CSc3ccccc3)CC(C)C)cc12` (stereo not given) were, in that order, 99%, 89% and 0%.
On to `CN(C)Cc1ccc(-c2ccc3c(Nc4ccc(Cl)cc4F)ccnc3c2)o1`, for which the values for the Inhibition in test [1], in test [2] and in test [3] were 100%, 99% and 13%, respectively.
Consider `O=C(Nc1ccccc1)c1ccc(N2CCC(COc3cccc(C(F)(F)F)c3)CC2)nc1`, for which the Inhibition in test [1] was 96%; in test [2] it was 83%; in test [3], 11%.
For `CCCC(CNC(=O)c1cc2c(Cl)cc(Cl)cc2[nH]1)CNc1cc(=O)c2ccccc2[nH]1.O=C(O)C(F)(F)F` (stereo not given), in that order: 100%, 94% and 9%.
As to `CCOC(=O)c1nc(-c2ccc(Cl)cc2)[nH]c1NC(=S)NCCCN1CCOCC1`, the Inhibition in test [1] was found to be 92%; in test [2], 33%; in test [3], 22%.
For `CC(C)(NCc1ncc[nH]1)c1nc(-c2ccc(Cl)c(O)c2)c(-c2ccncc2)[nH]1.Cl`, in that order: 95%, 97% and 42%.
`CCCCCC(=O)N1CCOC(CCN2CCC(c3ccccc3)CC2)(c2ccc(Cl)c(Cl)c2)C1` (stereo not given): the Inhibition in test [1] is recorded as 89%; in test [2] it was 51%; in test [3], 17%.
As to `COc1ccc2c(C)cc(NCCCN(C)C)nc2c1.O=C(O)C(=O)O`, the Inhibition in test [1] was determined as 95%; in test [2], 19%; in test [3] it was 10%.
As for `COc1ccccc1/C=C/C(=O)N(C)C1CCN(CCCCCNC(=O)/C=C/c2ccc(Cl)c(Cl)c2)CC1`, the Inhibition in test [1] stood at 83%; in test [2], 63%; in test [3], 71%.
As for `CC1(C)N=C(N)N=C(N)N1c1ccc(Oc2ccccc2)cc1.Cl`, the Inhibition in test [1] turned out to be 98%; in test [2] it was 3%; in test [3], 13%.
For the molecule `CCCNCc1ccc(-c2ccc(CN(Cc3cccs3)C(=O)C3CCN(C)CC3)cc2)nc1.O=C(O)C(F)(F)F`, the Inhibition in test [1] turned out to be 99%; in test [2] it was 35%; in test [3], 10%.
With `O=C(C=Cc1ccc(Cl)c(Cl)c1)NCCCCCN1CCCC(CCCNS(=O)(=O)c2cccc(C(F)(F)F)c2)C1` (stereo not given), the Inhibition is reported as 94% in test [1], 33% in test [2] and 81% in test [3].
Regarding `COc1ccccc1C1CCN(C2CCC(NC(=O)/C=C/c3cccc(Cl)c3F)CC2)CC1` (stereo not given), the Inhibition was determined as 96% in test [1], 19% in test [2] and 50% in test [3].
With `COc1ccccc1N1CCN(C(C(=O)NCc2ccc3c(c2)OCO3)c2ccc3c(c2)OCCCO3)CC1` (stereo not given), the figures for the Inhibition in test [1], in test [2] and in test [3] were 88%, 13% and 15%, respectively.
With `COc1cc2nc(N[C@@H](CO)c3ccccc3)nc(NCc3ccccc3)c2cc1OC`, the Inhibition in test [1] worked out at 100%; in test [2], 71%; in test [3], 6%.
In the case of `Cc1cc(N[C@@H](Cc2ccccc2)C(=O)NCc2cccs2)nc(NCCc2ccccn2)n1.O=C(O)C(F)(F)F`, the figures for the Inhibition in test [1], in test [2] and in test [3] were 93%, 49% and 0%, respectively.
The like results for `CC(Oc1c(C2CCN(CCCCNC(=O)c3ccc(-c4ccc(Cl)cc4)cc3)CC2)ccc2c1CCCC2)C(N)=O` (stereo not given) were, in that order, 99%, 16% and 100%.
Regarding `O=C(Cc1ccc([N+](=O)[O-])cc1)N1CCc2cc3nccc(N4CCN5CCC[C@@H]5C4)c3cc21`, the Inhibition in test [1] is reported as 95%; in test [2], 7%; in test [3], 0%.
For `CN(/N=C/c1ccc(Cl)cc1)c1nc(NCCc2ccc(O)cc2)nc(N2CCNCC2)n1`, the Inhibition in test [1] is 100%; in test [2] it was 97%; in test [3], 10%.
Regarding `CN(C)C1CCN(Cc2ccc(N3CCN(Cc4cccc5[nH]ccc45)CC3)nc2)CC1`, the Inhibition in test [1] worked out at 80%; in test [2], 17%; in test [3] it was 11%.
Turning to `Cc1ccccc1CNc1nccc(NCCC(=O)Nc2ccccc2)n1.O=C(O)C(F)(F)F`, the Inhibition in test [1] is listed as 90%; in test [2] it was 15%; in test [3] it was 16%.
For `Br.CC1(C)NC(N)=NC(=N)N1OCCCOc1c(Cl)cc(Cl)cc1Cl`, the Inhibition in test [1] was 94%; in test [2] it was 97%; in test [3] it was 65%.
With `Cl.N=C(N)c1cc(Cl)cc(NC(=O)Nc2cc(Cl)cc(C(=N)N)c2)c1`, the values for the Inhibition in test [1], in test [2] and in test [3] were 92%, 92% and 4%, respectively.
As for `CN1CCN(c2ccnc3ccc(NC(=O)Nc4ccc5ccccc5c4)cc23)CC1.Cl`, the Inhibition in test [1] came to 100%; in test [2] it was 99%; in test [3], 2%.
For `CCCCCN1CCC(NC(=O)c2ccc(C(=O)Nc3ccc(C(C)C)cc3)cc2)CC1.O=C(O)C(F)(F)F`, in that order: 98%, 9% and 41%.
